# HRas wt GTP = modulators of GTP binding to HRas wildtype, primary screen, biochemical, bead-based flow cytometry, multiplex; 190,000 tested, 0.14% active; AID 759, 2007; GTPase HRas (Homo sapiens), P01112; GST-Ras wt beads, Bodipy-FL-GTP binding; actives lie on both sides; GTP binding activity, % at 10 µM;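 active = GTP binding activity at least 20% away from the 100% baseline, either lowered as inhibitor or raised as activator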;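 note: 0% = unlabeled GTP competition control and 100% = no-compound control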
# Target sequence (P01112 whole entry, looked up): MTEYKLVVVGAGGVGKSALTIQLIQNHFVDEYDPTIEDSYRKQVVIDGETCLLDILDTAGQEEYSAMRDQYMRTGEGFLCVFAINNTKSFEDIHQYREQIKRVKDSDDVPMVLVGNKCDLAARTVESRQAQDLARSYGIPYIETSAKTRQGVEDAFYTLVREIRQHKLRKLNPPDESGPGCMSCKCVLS
# Rac1 wt modul = wildtype Rac1 GTP binding modulators, primary screen, biochemical, GST-Rac1 beads, flow cytometry, multiplex | GTP binding activity (% of control), % at 10 µM | Ras-related C3 botulinum toxin substrate 1 (Homo sapiens), P63000 | fluorescent GTP binding; actives lie on both sides; 0 = cold GTP competed, 100 = untreated | 190,000 tested, 0.27% active;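 active = GTP binding activity at least 20 points away from the 100% control level, either lower or higher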
# Rab7 wt GTP bind = modulators of GTP binding to Rab7, primary screen, biochemical, wildtype, multiplex bead flow cytometry; Rab7 GTPase wild type (dog), Bodipy-FL-GTP binding; GST-Rab7 beads, fluorescent GTP binding; actives lie on both sides; untreated = 100%, excess cold GTP = 0%; GTP binding activity (percent of control), % at 10 µM; 190,000 tested, 0.055% active;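 active = fluorescent GTP binding to Rab7 beads changed by at least 20 points from the 100% baseline, either direction, mostly lower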;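 note: median green fluorescence of bound Bodipy-FL-GTP per Rab7 bead population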
# Rac1 act GTP bind = GTP binding modulators of activated mutant Rac1, primary screen, biochemical, bead-based flow cytometry, multiplex, fluorescent GTP. GST-Rac1 activated beads; actives lie on both sides; 100% means binding = to untreated wells. percent activity (GTP binding), % at 10 µM. 190,000 tested, 0.11% active. AID 764, 2007;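 active = GTP binding at least 20 percentage points away from the 100% baseline, in either direction, so actives lie on both sides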
# Rab2A wt mod = modulators of GTP binding to Rab2A wildtype, primary screen, biochemical, dog, bead-based flow cytometry, multiplex. Ras-related protein Rab-2A (Canis lupus familiaris), P61105. GST-Rab2 wt beads, Bodipy-GTP binding. GTP binding activity, % at 10 µM. 190,000 tested, 0.19% active;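 active = GTP binding activity at least 20 points away from 100%, either lowered or raised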;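 note: 0% = beads with excess unlabeled GTP and 100% = no-compound control corrected for plate trend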
# Cdc42 wt = modulators of GTP binding to wildtype Cdc42, primary screen, biochemical, multiplex bead flow cytometry, Bodipy-GTP; Cell division control protein 42 homolog (Homo sapiens), P60953; GST-Cdc42 beads; actives lie on both sides; percent activity (GTP binding), % at 10 µM; 190,000 tested, 0.2% active;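 active = percent activity GTP binding at least 20 points away from the 100% baseline, either down as inhibitor or up as activator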;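 note: median bead fluorescence of bound Bodipy-FL-GTP at 100 nM; 0% = excess unlabeled GTP control and 100% = no compound control; below 100% means less GTP binding so inhibitor and above means activator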
# Target sequence (P60953 whole entry, looked up): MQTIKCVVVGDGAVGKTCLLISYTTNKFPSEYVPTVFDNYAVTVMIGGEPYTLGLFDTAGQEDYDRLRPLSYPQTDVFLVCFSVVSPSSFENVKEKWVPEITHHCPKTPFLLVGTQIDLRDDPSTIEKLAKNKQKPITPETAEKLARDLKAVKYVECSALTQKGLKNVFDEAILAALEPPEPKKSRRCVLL
# Starred values were filed as active, the others as inactive; [ ] = dose if it differs, or a comment. Only some compounds are listed: those with a hit (about 0.4% of all), similar ones and a draw of the others.
SMILES,HRas wt GTP,Rac1 wt modul,Rab7 wt GTP bind,Rac1 act GTP bind,Rab2A wt mod,Cdc42 wt
CC1Cc2ccccc2N1S(=O)(=O)c1cccc(C(=O)NCCCO)c1 (stereo unspecified),108,123*[activator],110,108,112,113
Cn1c(=O)c2c(ncn2Cc2nnc(N)s2)n(C)c1=O,99,99,102,97,98,96
O=C1C2C3C=CC(C3)C2C(=O)N1CCN1CCN(Cc2ccc([N+](=O)[O-])cc2)CC1 (stereo unspecified),98,97,104,95,97,94
COc1cccc(-n2c(SCC(=O)NCCC3=CCCCC3)nc3n[nH]c(C)c3c2=N)c1,73*,88,87,89,76*,75*
COc1ccc(OC)c(/C=N/NC(=O)c2ccc(Cn3cc([N+](=O)[O-])cn3)o2)c1,82,81,87,92,78*,91
O=C(CN1CCN(CCOCCO)CC1)N1c2ccccc2Sc2ccc(Cl)cc21,103,120*[activator],102,103,102,112
COc1ccc(CCNC(=O)C(=O)Nc2nccs2)cc1OC,99,98,97,97,99,99
COCCNC(=O)c1cc2cc(Cl)cc(Cl)c2oc1=O,98,97,100,99,98,100
COc1cc(/C=C2/C(C)=C(C#N)c3nc(N)c(C#N)c(C)c32)ccc1OCC(=O)O,85,87,87,80,81,80
CCOC(=O)C1=C(N)OC2=C(C(=O)CCC2)C1c1ccco1 (stereo unspecified),97,94,98,92,101,94
Cc1cc2ccccn2c1C(=O)c1cc([N+](=O)[O-])cc([N+](=O)[O-])c1,45*,32*,24*,37*,42*,42*
COc1ccc(CCn2c(C)nc3c(c(=O)c4ccccc4n3C)c2=O)cc1,98,96,99,99,96,103
O=C(O)/C=C/C(=O)Nc1cccnc1,38*,34*,20*,34*,31*,31*
O=C(Nc1cccc2ccccc12)c1cnccn1,71*,90,75*,77*,67*,73*
O=S(=O)(Nc1cccc(-c2cn3cccnc3n2)c1)c1ccccc1,75*,70*,87,85,74*,86
CCC(/C=C1\Sc2ccc(OC)cc2N1CCO)=C\c1sc2ccc(OC)cc2[n+]1CCO,78*,87,90,89,80,82
O=C(c1cc2nc(-c3ccc(Cl)cc3)cc(C(F)(F)F)n2n1)N1CCOCC1,93,97,95,93,92,96
COc1cc2[nH]c(=O)n(C3CCCCC3)c(=O)c2cc1OC,102,106,102,98,101,103
COc1cccc2sc(Nc3nc(-c4ccccn4)cs3)nc12,85,79*,88,90,83,88
O=C(C[n+]1cccc(CO)c1)Nc1nc2ccccc2s1,96,97,99,96,96,96
Cc1cccn2cc(-c3ccc(Cl)cc3)nc12,91,93,93,93,93,91
Cc1cc(C)n2nc(SCC(=O)Nc3ccccc3)nc2n1,96,99,96,96,97,97
O=C(N/N=C/c1cccc([N+](=O)[O-])c1)c1ccccc1-n1cccc1,99,100,105,98,101,97
COc1c(C)cccc1C(=O)NC(=S)Nc1ccc2c(c1)Cc1ccccc1-2,83,77*,83,74*,75*,77*
COc1ccc2nc(C)cc(SCC(=O)N/N=C/c3cccc4ccccc34)c2c1,98,98,97,97,98,98
SMILES,HRas wt GTP,Rac1 wt modul,Rab7 wt GTP bind,Rac1 act GTP bind,Rab2A wt mod,Cdc42 wt
COc1cccc(/C=N/NC(=O)C(C)Sc2ccccc2)c1 (stereo unspecified),97,97,99,94,94,94
O=C(Cn1cnc2cc([N+](=O)[O-])ccc2c1=O)NCc1ccc(Cl)cc1,84,74*,91,86,80,77*
Cc1ccc(Sc2ncccc2C(=O)O)c(C)c1,123*[activator],135*[activator],106,127*[activator],124*[activator],126*[activator]
COc1ccc(C2=NN(CCC(=O)NCc3cccs3)C(=O)CC2)cc1,102,103,103,99,101,101
CC1=C(C(=O)OCc2ccccc2)C(c2cccnc2)c2c(n(C)c(=O)n(C)c2=O)N1 (stereo unspecified),100,107,100,99,98,98
CCCCc1nc2sc3c(=O)n(N)cnc3c2c2c1CCC2,95,93,98,94,97,96
O=C(COC(=O)C12CC3CC(CC(C3)C1)C2)Nc1nc2c(F)c(F)c(F)cc2s1,94,93,93,96,94,74*
Nc1c(C(=O)C2CC2)sc2nc(-c3cccs3)cc(C(F)(F)F)c12,110,120*[activator],116,103,117,109
COc1ccc([N+](=O)[O-])cc1NC(=S)NC(NC(=O)Cc1ccc(OC)c(OC)c1)C(Cl)(Cl)Cl (stereo unspecified),57*,74*,90,79*,55*,54*
COCCNC(=O)CC(=O)N/N=C/c1ccc(C(=O)OC)cc1,97,103,98,95,96,97
COCCNc1ccc([N+](=O)[O-])cc1C(=O)Nc1cccc(C)n1,97,100,107,97,102,101
CCn1cc(C(=O)O)c(=O)c2cc(F)c(N/N=C/c3ccccc3)cc21,84,76*,89,88,83,89
O=C(O)C1CCCN1C(=O)OCc1ccccc1 (stereo unspecified),121*[activator],139*[activator],120*[activator],121*[activator],122*[activator],128*[activator]
C=CCn1c(-c2csc(-c3ccc(Cl)cc3)n2)n[nH]c1=S,110,120*[activator],105,101,112,116
CC(C)c1nc2sc3c(=O)[nH]c(=S)[nH]c3c2c2c1CCC2,97,98,101,96,93,100
O=C(COc1ccccc1)N/N=C/c1ccc2c(c1)OCO2,88,91,93,87,86,89
CCOc1ccc(C2C(C(=O)O)CCC(=O)N2C2CCCCC2)cc1 (stereo unspecified),72*,71*,74*,73*,73*,72*
CCOC(=O)c1ccc(NC(=O)c2ccccc2[N+](=O)[O-])cc1,100,106,101,100,94,102

# Source: PubChem
